In PubChem BioAssay (NCI) one finds growth data, which are given here for eight compounds.

SMILES strings stand for the structures. This is part of a sample that, as a whole, favours compounds with a hit. Of some 83,000 tested, about 20% had one in any assay.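 Assay: single dose, 48 h. Readout: percent growth (0 = no net growth; negative = cell death). Active: <10.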 Unmarked numbers belong to inactive results. The source made the active and inactive calls.

Common to all, as to assay: NCI-60 one-dose screen, 48 h (100 = growth as untreated, 0 = no growth, -100 = all killed)
Common to all, as to conditions: 10 µM unless noted

The test system of assay [1] is SK-MEL-2 melanoma.
The test system of assay [2] is EKVX NSCLC.
In assay [3] the test system is SN12C renal.
Assay [4] relates to UO-31 renal.
Assay [5] concerns TK-10 renal.
The test system of assay [6] is ACHN renal.
Assay [7] deals with CAKI-1 renal.
Assay [8] concerns A498 renal.
Assay [9] concerns CCRF-CEM leukemia.
In assay [10] the test system is SR leukemia.
Assay [11] has as its system RPMI-8226 leukemia.
Assay [12] deals with OVCAR-8 ovarian.
Assay [13] concerns OVCAR-5 ovarian.
Assay [14] concerns OVCAR-4 ovarian.
The subject of assay [15] is SK-OV-3 ovarian.
Assay [16] relates to IGROV1 ovarian.
Assay [17] concerns OVCAR-3 ovarian.
Assay [18] concerns HS 578T breast.
Assay [19] deals with NCI/ADR-RES ovarian.
In assay [20] the test system is MOLT-4 leukemia.

As to `CN(C)CCCC1(c2ccc(F)cc2)OCc2cc(-c3ccc4cc[nH]c4c3)ccc21` (stereo unspecified), the growth was 87.6% in assay [1]; 61.6% in assay [2]; 58.6% in assay [3]; 30.2% in [4]; 92.9% in assay [5]; 36.2% in assay [6]. Also, the growth is 30.4% in assay [7]; 81.5% in assay [8]; 33.2% in [9]; -2.82% (active) in assay [10]; 36.7% in [11]; 57.9% in assay [12]. Moreover, the growth is 84.4% in assay [13]; 44.4% in [14]; 90.2% in assay [15]; 23% in assay [16]; 45.6% in assay [17]; 54.6% in assay [18]. For the same compound, the growth in assay [19] is 56.8%.

In the case of `O=C1/C=C/[C@@H](O)[C@@H]2C[C@@H](O)C[C@H]2/C=C/CCC[C@H](CCO)O1`, the growth in assay [1] is -20.3% (active); in assay [2] it was 9.95% (active); in [3] it was 10.5%; in assay [4], 18.1%; in assay [5] it was -30.4% (active); in assay [6], 5.87% (active). Besides, the growth in assay [7] is 1.05% (active); in [8], -33.3% (active); in assay [9] it was 18.8%; in [10], 9.21% (active); in assay [11], 14.7%; in assay [12] it was 11%. The growth in assay [13] was 16.1%; in assay [14], 27.8%; in [15], 30.8%; in assay [16] it was 17.9%; in assay [17] it was -46.9% (active); in assay [18], 29.4%. The growth in [19] was 5.98% (active).

For `O=S(=O)(Nc1cc(Sc2cccc3cccnc23)c(O)c2ccccc12)c1ccccc1`, the growth in assay [1] is 13.4%; in assay [2], 36.4%; in assay [3], 29.6%; in assay [4] it was 23.7%; in assay [5] it was 23.4%; in assay [6], 16.9%. Besides, the growth in assay [7] was 25.9%; in assay [8], 70.4%; in assay [9] it was 4.22% (active); in [10], 5.4% (active); in assay [11], -4.98% (active); in assay [12], 9.56% (active). Moreover, the growth in [13] is 47.1%; in assay [14], -100% (active); in assay [15], 52.1%; in [16] it was 10.4%; in assay [17] it was -81.2% (active); in assay [18], 40.3%. Also, in assay [19], the growth is 8.88% (active).

Consider `O=C1Nc2ccccc2/C1=C/c1cccn1C(=O)c1ccc(Cl)s1`, for which the growth in assay [1] was 86.7%; in assay [2], 22.6%; in assay [3], 86.2%; in [4], 65.1%; in assay [5], 50.6%; in assay [6] it was 47.7%. Moreover, the growth was 64% in assay [7]; 67.4% in assay [8]; 26.6% in assay [9]; 27.8% in [10]; 52.5% in assay [11]; 75.3% in assay [12]. For the same compound, the growth in assay [13] is 66.5%; in assay [14], 15.3%; in assay [15], 72%; in assay [16], 38.6%; in assay [17], 38.8%; in assay [18], 70.8%. In addition, the growth in [19] was 74.3%.

For `S=c1[nH]c(=S)c2c(-c3ccccc3)c(-c3ccccc3)oc2[nH]1`, the growth was 99.6% in [1]; 103% in assay [2]; 95.3% in [3]; 81.6% in assay [4]; 124% in [5]; 106% in [6]. The growth in assay [7] is 101%; in assay [8], 70.9%; in assay [9] it was 114%; in assay [10] it was 94.2%; in [11], 107%; in assay [12], 110%. Further, the growth in assay [13] was 95.2%; in assay [14], 95.2%; in assay [15], 103%; in [16], 99.6%; in assay [17] it was 105%; in [18] it was 104%. The growth in assay [19] is 103%.

On to `CCOc1c(OC)cc2c(c1O)C(=O)N[C@@H]1[C@@H](O)[C@@H](O)[C@H](O)C[C@@H]21`, for which the growth in assay [1] is 106%; in assay [2], 98%; in assay [3], 104%; in assay [4], 92.9%; in assay [5], 93.9%; in [6], 103%. Moreover, the growth was 91.3% in [7]; 99.5% in assay [8]; 103% in assay [9]; 89.2% in assay [10]; 103% in [11]; 101% in [12]. Moreover, the growth in [13] is 98.7%; in assay [14], 107%; in [15] it was 98.1%; in assay [16], 102%; in [17], 102%; in assay [18] it was 100%. For the same compound, in assay [19], the growth is 110%.

Regarding `CCN(CC)CCN1C(=O)c2c(c(C)c3c(oc4ccc(OC)cc43)c2C)C1=O`, the growth in assay [1] is 115%; in assay [2] it was 101%; in assay [3], 92.6%; in [4], 17.5%; in assay [5] it was 94.3%; in [6], 9.28% (active). The growth is 95.8% in assay [7]; 90.8% in [8]; 90.2% in [9]; 96.2% in [20]; 92.5% in assay [11]; 79.9% in assay [12]. Further, the growth is 88.9% in [13]; 103% in assay [14]; 111% in assay [15]; 87.2% in assay [16]; 101% in [18]; 82.6% in [19].

As for `O=c1c2c3c(sc2n2c(-c4cc(-c5ccccc5)no4)nnc2n1Cc1ccccc1)CCCC3`, the growth in assay [1] was 119%; in assay [2], 80%; in assay [3], 90.8%; in assay [4], -41.9% (active); in assay [5], 120%; in assay [6], 95.4%. For the same compound, the growth in assay [7] is -67.8% (active); in [8], 82.2%; in [9] it was 34.8%; in assay [20] it was 55%; in [11], 53.5%; in assay [12], 40.9%. In addition, the growth is 82.8% in [13]; 87.6% in assay [14]; 124% in assay [15]; -11.9% (active) in assay [16]; 78.7% in assay [17]; 101% in assay [18]. Besides, the growth in assay [19] was 80.6%.
